Data on 28 compounds can be found in PubChem BioAssay AID504832 (National Center for Advancing Translational Sciences (NCATS), 2011).

The structures appear in SMILES notation. Among all 310,000 compounds or so, about 18,000 (5.8%) were called active. About 22% were inconclusive and are not listed. Calls come from the whole dose curve; as a rule, active = well fitted inhibition curve with a large enough effect; inconclusive = small, poorly fitted or top-dose-only effect, or another doubt; inactive = no such curve, though single readings can be large or run the other way. What follows is part of a selection rich in actives, with near analogues and random picks from the rest.
% is set by controls: 0 for no effect and ±100 for the full control effect; potency is the fitted concentration of half-maximal effect.

This assay can be described thus: Primary qHTS for delayed death inhibitors of the malarial parasite plastid, 48 hour incubation. Particulars: P. falciparum luciferase growth in erythrocytes; series mostly up to 28.7 µM; activity change, negative = inhibition: at the top concentration. The source says: The goal of this screen is to discover new antimalarial compounds that act by inhibiting the development of the apicoplast in the malarial parasite Plasmodium falciparum. The biochemical processes that make this organelle essential for erythrocytic stage parasites are not well understood. However, antibiotics such as azithromycin and tetracycline, which target the apicoplast translational machinery, have a potent antimalarial effect.
We have developed a cell-based assay that measures parasite growth based on the expression of an integrated copy of a firefly luciferase reporter. To detect small molecules that cause this "delayed death" phenotype, erythrocytes infected with the luciferase-expressing parasites were incubated with compounds for either one or two generations, corresponding to 48 and 96 hours, respectively. Compounds that inhibit parasite growth in the second generation, but not the first, should be enriched in antimalarials that target the apicoplast. Growth inhibition is detected by a decrease in luciferase activity.
Assay Provider: David Fidock and Eric Ekland, Columbia University
Keywords: NIH Roadmap, MLPCN, MLI, MLSMR, qHTS, NCGC, qHTS, malaria, luciferase, viability
Four microliters of culture medium (RPMI 1640 with 0.5% w/v Albumax (GIBCO), 24 mM sodium bicarbonate and 10 ug/mL gentamycin) were dispensed by a Multi-drop Combi into white solid 1536-well plates (Grenier) and 23 nL compound was added by a pin tool. Four microliters of infected erythrocytes (2% hematocrit, 0.1% parasitemia final concentration) in culture medium were dispensed and the plates incubated for 48 hours at 37 C in 5% CO2. Two microliters of luciferase detection reagent was added and luminescence was detected by a ViewLux (PerkinElmer) reader.
On the technique in general: Quantitative high-throughput screening tests each substance at several concentrations.
Regarding `O=C(c1cc(S(=O)(=O)N2CCOCC2)ccc1Cl)N1CCOCC1`, the “activity change, negative = inhibition” value is 11.1% (inactive).

On to `COc1cccc(NC(=O)c2nn(-c3ccc(OC)cc3OC)c(=O)c3ccccc23)c1`, for which the “activity change, negative = inhibition” value was 21.4% (inactive).

`COc1ccc2nc(C)cc(Nc3cccc(C(=O)O)c3)c2c1`: the “activity change, negative = inhibition” value is 30% (inactive).

As for `COc1ccc(NS(=O)(=O)c2cccc3nsnc23)cc1Cl`, the “activity change, negative = inhibition” value is -4.88% (inactive).

Regarding `C/C(=N\OCC(=O)O)c1ccc(Cl)cc1`, the “activity change, negative = inhibition” value is 36.8% (inactive).

For `Cc1nnc(SCC(=O)N2CCc3ccccc3C2)s1`, the “activity change, negative = inhibition” value is 16.2% (inactive).

In the case of `COc1cc(OC)c(C(=O)NCc2ccc3c(c2)OCO3)cc1OC`, the “activity change, negative = inhibition” value was 0.912% (inactive).

Take `CC(=O)N1CCN(C(=O)c2cc(-c3ccc(C)o3)nc3ccccc23)CC1`: the “activity change, negative = inhibition” value was 14.6% (inactive).

Consider `CN(c1ccccc1)S(=O)(=O)c1ccc(NC(=O)COc2ccccc2)cc1`, for which the “activity change, negative = inhibition” value is 28.6% (inactive).

Turning to `CC(OC(=O)CCC(=O)c1ccccc1)C(=O)Nc1ccc(F)cc1` (stereo not drawn), the “activity change, negative = inhibition” value was -0.871% (inactive).

As to `CC(=O)c1ccc2c(c1)c1ccccc1n2CC(C)C`, the “activity change, negative = inhibition” value was -5.48% (inactive).

For the compound `COc1cc(CN2CCCC(C(=O)c3ccc(SC)cc3)C2)cc(Cl)c1O` (stereo not drawn), the Potency is 11.7 µM (active).

Regarding `Cc1ccc(O)c(NC(=O)COc2cc(C)ccc2C)c1`, the Potency was 2.94 µM (active).

For the compound `Cn1c(N)c(C(=O)COC(=O)COc2ccc(Cl)cc2)c(=O)n(C)c1=O`, the “activity change, negative = inhibition” value was 20.5% (inactive).

For the compound `CN(C)CCNc1ccc(-c2n[nH]c(=O)c3ccccc23)cc1[N+](=O)[O-]`, the “activity change, negative = inhibition” value is 18.1% (inactive).

Turning to `O=C(NCCS(=O)(=O)NCc1ccc(F)cc1)c1ccccc1`, the “activity change, negative = inhibition” value was -2.15% (inactive).

As for `CN(NS(=O)(=O)c1cccs1)c1ncc(C(F)(F)F)cc1Cl`, the “activity change, negative = inhibition” value is 9.75% (inactive).

Consider `COc1ccc(CN(C)C(=O)c2cc(-c3ccc(C)cc3C)nc3ccccc23)c(OC)c1OC`, for which the Potency was 9.28 µM (active).

Turning to `COc1ccccc1CNC(=O)C1CCN(C(=O)[C@@H]2Cc3ccccc3CN2)CC1`, the “activity change, negative = inhibition” value is 18.3% (inactive).

Turning to `Cc1cc(C)c(NC(=O)C[N+](C)(C)CC(O)COc2cccc3ccccc23)c(C)c1` (stereo not drawn), the Potency is 5.22 µM (active).

`CCOC(=O)C1CN(S(=O)(=O)c2ccc(OC)cc2)c2cc(Cl)ccc2O1` (stereo not drawn): the activity change, negative = inhibition is -15.5% [at 0.00184 µM] (inactive).

Take `O=C(COC(=O)Cn1[nH]c(=O)c2ccccc2c1=O)Nc1c(Cl)cccc1C(F)(F)F`: the “activity change, negative = inhibition” value is 36.6% (inactive).

Regarding `COc1ccc(-c2ccc3nnc(SCC(=O)Nc4ccc(NC(C)=O)cc4)n3n2)cc1`, the “activity change, negative = inhibition” value is 18.1% (inactive).

`CCC1=Nc2cc(C(=O)NCCN3CCCC3)ccc2Sc2ccc(C)cc21`: the Potency was 10.4 µM (active).

`CCn1nccc1C(=O)Nc1ccc(Cl)c(Cl)c1`: the “activity change, negative = inhibition” value is 28.2% (inactive).

In the case of `CC(=O)c1c(C)[nH]c(C(=O)CN2C(=O)NC(C)(C)C2=O)c1C`, the “activity change, negative = inhibition” value is 16.6% (inactive).

Turning to `CCN(CC)C(CNC(=O)CSc1nnnn1-c1cccc(F)c1)c1ccco1` (stereo not drawn), the “activity change, negative = inhibition” value is -29.1% (inactive).

As to `CC(C)Cc1nnc(NC(=O)CCc2ccccc2)s1`, the “activity change, negative = inhibition” value is -16.9% (inactive).
